Among the data in PubChem BioAssay are growth inhibition, inhibition and outcome values, retold here.

Assay [1] can be described thus: antimalarial activity against Dd2 strain (AID 2302;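 active = growth inhibition above 50% at the single 2 µM test dose, taken to imply half-maximal potency below 2 µM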;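 also: 0% = DMSO untreated growth and 100% = chloroquine plus artemisinin killed control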). Conditions: P. falciparum Dd2 in RBCs, LDH growth readout, 72 h; at 2 µM; hits give high values.
Assay [2] can be described thus: HepG2 cytotoxicity, primary screen, cytotoxicity control for P. falciparum antimalarial project, cell-based, ATP luminescence (AID 2303;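 active = inhibition above 50%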;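 also: 0% = DMSO wells and 100% = digitonin-killed cells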). The note with it: HepG2 viability, 24-48 h, at 10 µM, hits give high values.
Assay [3] has as its target L-lactate dehydrogenase (Plasmodium falciparum (isolate CDC / Honduras)) (UniProt Q27743). Kind of assay: PfLDH activity inhibition – cell lysate, 3D7 strain, counter-screen for P. falciparum growth inhibition project (AID 2304).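 Also: 0% = vehicle and 100% = reference inhibitor.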 The note with it: P. falciparum 3D7 crude extract, LDH APAD/NBT absorbance; at 2 µM; hits give high values.
A short description of assay [4]: inhibition of 3D7 malaria parasite growth – strain 3D7 (AID 2306).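 Also: 0% = DMSO wells and 100% = chloroquine plus artemisinin control wells.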 Conditions: P. falciparum 3D7 erythrocytic growth, LDH absorbance, 72 h; at 2 µM; hits give high values.
Assay [5] concerns the target Calcium-dependent protein kinase 1 (Plasmodium falciparum (isolate 3D7)) (UniProt P62344). Kind of assay: PfCDPK1 kinase inhibitors, biochemical, TCAMS library (AID 1159585; cut-off not given, nearly all actives have IC50 up to about 0.98 µM;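 also: inhibitors leave more ATP so luminescence rises with inhibition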). Conditions: recombinant PfCDPK1, Kinase-Glo ATP depletion luminescence.
In assay [6] the target is Plasmodium falciparum protein kinase 6 (PK6, PF3D7_1337100) (UniProt Q8IDW1). Kind of assay: PfPK6 kinase inhibitors, biochemical, TCAMS library (AID 1159586). The note with it: recombinant PfPK6, Kinase-Glo ATP depletion luminescence. A general note: Kinase-Glo measures the ATP left after a reaction by luminescence.
Assay [7] has as its target Protein kinase 7 (PK7), Plasmodium falciparum 3D7 (PF3D7_0213400) (UniProt Q7YTF7). The experiment in a line: inhibition of Plasmodium PK7 catalytic activity – biochemical, TCAMS antimalarial set, Kinase-Glo luminescence (AID 1159587). Conditions: recombinant PfPK7, Kinase-Glo ATP depletion luminescence.
For assay [8], the target named is Calcium-dependent protein kinase 4 (Plasmodium falciparum (isolate 3D7)) (UniProt Q8IBS5). Kind of assay: PfCDPK4 kinase inhibitors, biochemical, TCAMS library (AID 1159588; cut-off not given, nearly all actives have IC50 up to about 0.91 µM). Conditions: recombinant PfCDPK4, Kinase-Glo ATP depletion luminescence.

Values without a mark were called inactive. For some of these results: Entries with a potency or affinity are not part of this list. Calls of active or inactive are those of the source. Unless noted, no rule for the calls is given here.

Calcium-dependent protein kinase 4 (Plasmodium falciparum (isolate 3D7)), sequence (Q8IBS5 whole entry, looked up): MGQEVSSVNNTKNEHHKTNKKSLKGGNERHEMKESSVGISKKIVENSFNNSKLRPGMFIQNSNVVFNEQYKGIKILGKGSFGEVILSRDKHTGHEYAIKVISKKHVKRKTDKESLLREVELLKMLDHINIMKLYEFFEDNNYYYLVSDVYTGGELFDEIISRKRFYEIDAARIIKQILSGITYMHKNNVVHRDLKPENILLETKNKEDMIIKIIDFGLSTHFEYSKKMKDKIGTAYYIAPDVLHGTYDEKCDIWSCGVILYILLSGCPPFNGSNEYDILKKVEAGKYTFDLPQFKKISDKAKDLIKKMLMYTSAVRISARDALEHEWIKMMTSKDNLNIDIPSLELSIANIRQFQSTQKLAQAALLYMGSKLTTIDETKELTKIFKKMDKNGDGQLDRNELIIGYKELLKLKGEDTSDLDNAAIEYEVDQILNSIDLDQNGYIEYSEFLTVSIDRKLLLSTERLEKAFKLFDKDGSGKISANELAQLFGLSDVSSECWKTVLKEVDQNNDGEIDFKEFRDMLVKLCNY
Protein kinase 7 (PK7), Plasmodium falciparum 3D7 (PF3D7_0213400), sequence (Q7YTF7 1-343): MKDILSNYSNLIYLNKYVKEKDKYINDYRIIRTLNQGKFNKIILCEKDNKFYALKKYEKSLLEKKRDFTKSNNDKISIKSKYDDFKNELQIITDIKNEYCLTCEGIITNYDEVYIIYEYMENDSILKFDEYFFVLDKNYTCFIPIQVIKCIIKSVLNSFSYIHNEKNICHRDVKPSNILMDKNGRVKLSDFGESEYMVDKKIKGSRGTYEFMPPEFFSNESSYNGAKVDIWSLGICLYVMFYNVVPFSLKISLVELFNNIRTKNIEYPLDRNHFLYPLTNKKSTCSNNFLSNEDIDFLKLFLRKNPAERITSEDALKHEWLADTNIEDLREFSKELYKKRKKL
Calcium-dependent protein kinase 1 (Plasmodium falciparum (isolate 3D7)), sequence (P62344 whole entry, looked up): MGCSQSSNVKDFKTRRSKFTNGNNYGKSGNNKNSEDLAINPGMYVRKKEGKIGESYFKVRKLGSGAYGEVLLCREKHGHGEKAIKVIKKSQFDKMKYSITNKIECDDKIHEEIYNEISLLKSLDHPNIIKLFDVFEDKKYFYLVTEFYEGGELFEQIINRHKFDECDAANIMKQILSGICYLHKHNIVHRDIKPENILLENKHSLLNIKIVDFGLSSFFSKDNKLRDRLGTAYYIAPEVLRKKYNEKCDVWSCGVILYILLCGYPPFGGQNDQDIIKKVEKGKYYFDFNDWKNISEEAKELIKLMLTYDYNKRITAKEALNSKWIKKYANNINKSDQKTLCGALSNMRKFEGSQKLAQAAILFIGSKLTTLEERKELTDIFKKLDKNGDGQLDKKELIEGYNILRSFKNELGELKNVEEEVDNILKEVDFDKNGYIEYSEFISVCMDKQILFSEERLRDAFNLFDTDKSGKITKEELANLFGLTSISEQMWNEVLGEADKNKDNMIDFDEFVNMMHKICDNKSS
Plasmodium falciparum protein kinase 6 (PK6, PF3D7_1337100), sequence (Q8IDW1 1-305): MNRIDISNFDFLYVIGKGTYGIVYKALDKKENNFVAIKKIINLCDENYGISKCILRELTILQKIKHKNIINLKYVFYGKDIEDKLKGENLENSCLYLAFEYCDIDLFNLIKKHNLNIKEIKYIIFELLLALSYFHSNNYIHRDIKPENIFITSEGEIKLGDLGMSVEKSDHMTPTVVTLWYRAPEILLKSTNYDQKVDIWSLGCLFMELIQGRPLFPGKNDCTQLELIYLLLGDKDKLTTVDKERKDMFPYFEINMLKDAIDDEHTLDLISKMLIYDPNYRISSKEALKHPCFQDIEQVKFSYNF
L-lactate dehydrogenase (Plasmodium falciparum (isolate CDC / Honduras)), sequence (Q27743 whole entry, looked up): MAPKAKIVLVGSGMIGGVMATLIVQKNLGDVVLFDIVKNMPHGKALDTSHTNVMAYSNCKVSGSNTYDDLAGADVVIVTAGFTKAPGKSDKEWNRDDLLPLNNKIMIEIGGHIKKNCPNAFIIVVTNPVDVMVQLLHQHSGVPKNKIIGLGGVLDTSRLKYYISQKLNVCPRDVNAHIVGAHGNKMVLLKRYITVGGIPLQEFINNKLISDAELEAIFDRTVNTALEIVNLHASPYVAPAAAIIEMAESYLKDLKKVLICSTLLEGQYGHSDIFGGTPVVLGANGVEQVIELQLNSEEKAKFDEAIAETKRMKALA

For orientation: inhibition means the drop in the measured response relative to a control, in per cent. For `Cc1cccc(C(=O)N2CCN(Cc3cccc(NC(=O)c4ccco4)c3)CC2)c1`, the growth inhibition in assay [1] is 79% (active); in assay [4], 94% (active). Further, the inhibition in assay [2] was 7%; in assay [3], 1%. The result in assay [5], in assay [6], in assay [7] and in assay [8] was inactive.

`CCCN1CCN(Cc2ccc(C(=O)Nc3ccc(Cl)cc3)cc2)CC1`: the growth inhibition in assay [1] is 14%; in assay [4] it was 94% (active). Further, the figures for the inhibition in assay [2] and in assay [3] were 48% and -2%, respectively. The result in assay [5], in assay [6], in assay [7] and in assay [8] was inactive.

Regarding `CC1(C)N=C(N)N=C(N)N1OCCCOc1c(Cl)cc(Cl)cc1Cl`, the growth inhibition in assay [1] is 97% (active); in assay [4], 94% (active). Besides, the inhibition is 65% (active) in assay [2] and -2% in assay [3]. The outcome in assay [5], in assay [6], in assay [7] and in assay [8] was inactive.

In the case of `CCc1cc2c(O)c([N+](=O)[O-])c(=O)oc2cc1OCCCCCOc1cc2oc(=O)c([N+](=O)[O-])c(O)c2cc1CC`, the growth inhibition in assay [1] was 0%; in assay [4], 99% (active). Moreover, the values for the inhibition in assay [2] and in assay [3] were 11% and -1%, respectively. The result in assay [5], in assay [6], in assay [7] and in assay [8] was inactive.

For `COc1cc2ccccc2c(OC)c1CCNCCCCNCCc1c(OC)cc2ccccc2c1OC`, the growth inhibition was 30% in assay [1] and 99% (active) in assay [4]. The figures for the inhibition in assay [2] and in assay [3] were 100% (active) and 7%, respectively. Further, the result in assay [5], in assay [6], in assay [7] and in assay [8] was inactive.

As for `Oc1c(CN2CCC(Cc3ccccc3)CC2)cc(Cl)c2cccnc12`, the growth inhibition was 94% (active) in assay [1] and 96% (active) in assay [4]. The inhibition was 49% in assay [2] and 4% in assay [3]. For the same molecule, the outcome in assay [5], in assay [6], in assay [7] and in assay [8] was inactive.

Take `N#Cc1ccc(/C=C/C(=O)NCCCCCN2CCCN(C(=O)Nc3ccc(Cl)c(C(F)(F)F)c3)CC2)cc1`: the growth inhibition in assay [1] was 13%; in assay [4] it was 98% (active). The inhibition in assay [2] is 28%; in assay [3], 0%. Also, the result in assay [5], in assay [6], in assay [7] and in assay [8] was inactive.

Regarding `O=C(Nc1ccc(C(F)(F)F)cc1)c1ccc(S(=O)(=O)NC2CCN(CC3CCCCC3)CC2)cc1`, the growth inhibition in assay [1] was 20%; in assay [4], 101% (active). The values for the inhibition in assay [2] and in assay [3] were 30% and 1%, respectively. The outcome in assay [5], in assay [6], in assay [7] and in assay [8] was inactive.

For `O=C(NC1CCN(c2ccnc3ccccc23)C1)c1ccc(OC(F)(F)F)cc1` (stereo not given), the growth inhibition is 68% (active) in assay [1] and 89% (active) in assay [4]. Also, the inhibition in assay [2] is 35%; in assay [3], -4%. Also, the result in assay [5], in assay [6], in assay [7] and in assay [8] was inactive.

Consider `O=C(N[C@@H](Cc1ccccc1)[C@H](O)CNCCC(F)(F)F)c1cccc(OCC2CC2)c1`, for which the results for the growth inhibition in assay [1] and in assay [4] were 95% (active) and 98% (active), respectively. For the same molecule, the inhibition in assay [2] is 0%; in assay [3] it was -1%. In addition, the result in assay [5], in assay [6], in assay [7] and in assay [8] was inactive.

`O=C(NCCCCN1CCC(c2ccc3c(c2OC(=O)c2ccc(NC(=O)c4ccc(Cl)cc4)cc2)CCCC3)CC1)c1ccc(NC(=O)c2ccc(Cl)cc2)cc1`: the growth inhibition is 99% (active) in assay [1] and 101% (active) in assay [4]. For the same molecule, the figures for the inhibition in assay [2] and in assay [3] were 62% (active) and -2%, respectively. Also, the result in assay [5], in assay [6], in assay [7] and in assay [8] was inactive.

Consider `COC(=O)CCCCOc1cc(Cc2cnc(N)nc2N)cc(OC)c1OC`, for which the growth inhibition is -1% in assay [1] and 97% (active) in assay [4]. The inhibition in assay [2] was -10%; in assay [3] it was -3%. Besides, the outcome in assay [5], in assay [6], in assay [7] and in assay [8] was inactive.

On to `O=C(Nc1cc(F)cc(-c2cccnc2)c1)c1ccc2c(=O)n(Cc3ccccc3)cnc2c1`, for which the values for the growth inhibition in assay [1] and in assay [4] were 11% and 98% (active), respectively. Also, the inhibition in assay [2] is 7%; in assay [3], 2%. For the same molecule, the outcome in assay [5], in assay [6], in assay [7] and in assay [8] was inactive.

Regarding `Cc1ccc2nc(-c3cc(-c4ccc(CO)cc4)cnc3N)[nH]c2c1`, the growth inhibition in assay [1] is 6%; in assay [4], 95% (active). Also, the inhibition in assay [2] is 52% (active); in assay [3], 9%. Further, the result in assay [5], in assay [6], in assay [7] and in assay [8] was inactive.

As to `CC(C)c1ccc(OCC(O)CN(CCN2CCOCC2)C(=O)Nc2ccc(Br)cc2)cc1` (stereo not given), the growth inhibition is 44% in assay [1] and 98% (active) in assay [4]. In addition, the results for the inhibition in assay [2] and in assay [3] were 6% and -2%, respectively. Besides, the result in assay [5], in assay [6], in assay [7] and in assay [8] was inactive.

With `CC(C)c1cccc(C(C)C)c1NC(=O)NNC(=O)c1ccc(CCN2CCC(c3nc(COCC(F)(F)F)c(-c4ccc(F)cc4)o3)CC2)cc1`, the growth inhibition in assay [1] was 34%; in assay [4] it was 88% (active). Moreover, the inhibition is 61% (active) in assay [2] and -2% in assay [3]. In addition, the result in assay [5], in assay [6], in assay [7] and in assay [8] was inactive.

`CCc1cn(CCc2ccccc2)c2ccc(C(=O)N[C@@H](Cc3ccccc3)[C@H](O)CNC(C)(C)CCCC(C)C)cc12`: the growth inhibition was 99% (active) in assay [1] and 98% (active) in assay [4]. The inhibition in assay [2] is 66% (active); in assay [3] it was 5%. Also, the outcome in assay [5], in assay [6], in assay [7] and in assay [8] was inactive.

On to `Cc1ccc(NC(=O)c2cccc(N3CCN(c4ccncc4)CC3)c2)cc1F`, for which the values for the growth inhibition in assay [1] and in assay [4] were 72% (active) and 101% (active), respectively. Besides, the inhibition in assay [2] was 43%; in assay [3] it was -1%. Moreover, the result in assay [5], in assay [6], in assay [7] and in assay [8] was inactive.

For the molecule `Fc1ccc2nc(-c3cccc(-c4cccc(CNCc5cnn(-c6ccccc6)n5)c4)c3)[nH]c2c1`, the growth inhibition in assay [1] is 57% (active); in assay [4], 91% (active). In addition, the inhibition in assay [2] was 18%; in assay [3], 4%. Besides, the outcome in assay [5], in assay [6], in assay [7] and in assay [8] was inactive.

In the case of `CC(C)C[C@H](NC(=O)c1cc2ccccc2s1)C(=O)N[C@H]1CCN(Cc2ccc(OCCCN(C)C)c(Cl)c2)C1`, the growth inhibition in assay [1] was 89% (active); in assay [4] it was 100% (active). For the same molecule, the inhibition in assay [2] is 83% (active); in assay [3], 1%. The result in assay [5], in assay [6], in assay [7] and in assay [8] was inactive.
